Screens as filed in PubChem.
GLP1R inv ag = GLP-1 receptor (human) inverse agonism | P43220 | Potency, µM (titrated, usually from 38.3 µM), without a hit: top-dose activity change, negative = inhibition, actives largely listed as inhibitors | AID 624417 | HEK293 GLP-1R CRE-luciferase, luminescence, 24 h; GLP-1R form is constitutively active | 410,000 compounds, 1.6% hits; further: potency means the concentration at half of the fitted maximal effect; on the % scale 0 is the no-effect control and ±100 the full control effect; nearly all actives have a fitted effect of over 55% in size
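HEK293 cells stably co-expressing a cAMP-responsive luciferase reporter and constitutively active GLP-1R were seeded, incubated 12 h, then exposed to compounds for 24 h at 37 C. Luminescence was read 12 min after detection reagent; inverse agonists lower signal.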
LDHA inh = LDHA (human) enzyme inhibition | P00338 | purified LDHA, NADH/diaphorase-resazurin fluorescence; hits give low values | activity change, % (values are at about 110 or 230 µM) | 480,000 compounds, 0.15% hits | AID 1347041; in the data active means activity change below about -30%; inconclusive means mostly about -25% to -30%;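 further: plate controls were DMSO wells for no effect and wells without enzyme for full effect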
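Human LDH5 at 2 nM final in Tris HCl pH 7.4 with 0.06 mM NADH and 0.2 mM pyruvate, reacted 5 minutes at room temperature. Remaining NADH coupled via diaphorase/resazurin; resorufin fluorescence read at 0 and 20 minutes, normalized to enzyme-free and DMSO wells.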
GLP1R cytotox = cytotoxicity counter-screen for GLP-1 receptor inverse agonists | HEK293 cAMP-luciferase reporter cells, luminescence, 24 h | Potency, µM (doses to about 38.3 µM), for inactives: at the highest dose activity change, negative = inhibition, hits mostly inhibitors | 410,000 compounds, 0.13% hits | AID 624418;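 further: loss of luciferase light is scored as toxicity; potency means the concentration at half of the fitted maximal effect; on the % scale 0 is the no-effect control and ±100 the full control effect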
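To flag toxic compounds, the library was rerun on cells for 24 hr at 37 deg C and 5% CO2. Viability-linked luminescence was captured 12 min after adding luciferase detection reagent.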
mIDH1 inhibitor = blocks human mutant IDH1 R132H enzyme; IDH1-R132H enzyme, NADPH consumption, diaphorase/resazurin fluorescence; AID 602179; O75874; 390,000 compounds, 0.093% hits; Potency, µM (titrated, usually from 76.6 µM), for inactives: at the top dose activity change, negative = inhibition, most hits filed as inhibitors; further: potency means the concentration at half of the fitted maximal effect; on the % scale 0 is the no-effect control and ±100 the full control effect; nearly all actives have a fitted effect of over 65% in size
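IDH1-R132H (0.5 ug/mL dispensed) in pH 7.5 Tris buffer was preincubated 30 min with compound, then given a substrate mix of 0.016 mM NADPH and 2 mM alpha-KG for 80 min at room temperature; remaining NADPH was read by diaphorase/resazurin fluorescence.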
GLP1R ag = agonists of human GLP-1 receptor; AID 624172; 380,000 compounds, 0.007% hits; HEK293 GLP-1R CRE-luciferase, luminescence, 4-6 h; cells express a hypersensitive GLP-1R form; Potency, µM (series often up to 45.6 µM), for inactives: at the top dose activation, most hits filed as activators; P43220; further: potency means the concentration at half of the fitted maximal effect; % of control where 0% means no effect
PTHR1 ag = agonists of human PTHR1 parathyroid hormone receptor; Q03431; HEK293 GP2 PTHR1 cells, GloSensor cAMP luminescence, 1 h; Potency, µM (doses to about 115 µM), for inactives: at the highest dose activation, usual class: activators; 410,000 compounds, 0.075% hits; AID 743266; further: potency means the concentration at half of the fitted maximal effect; nearly all actives have a fitted effect of over 55% in size
Target sequence (Q03431 whole entry, looked up): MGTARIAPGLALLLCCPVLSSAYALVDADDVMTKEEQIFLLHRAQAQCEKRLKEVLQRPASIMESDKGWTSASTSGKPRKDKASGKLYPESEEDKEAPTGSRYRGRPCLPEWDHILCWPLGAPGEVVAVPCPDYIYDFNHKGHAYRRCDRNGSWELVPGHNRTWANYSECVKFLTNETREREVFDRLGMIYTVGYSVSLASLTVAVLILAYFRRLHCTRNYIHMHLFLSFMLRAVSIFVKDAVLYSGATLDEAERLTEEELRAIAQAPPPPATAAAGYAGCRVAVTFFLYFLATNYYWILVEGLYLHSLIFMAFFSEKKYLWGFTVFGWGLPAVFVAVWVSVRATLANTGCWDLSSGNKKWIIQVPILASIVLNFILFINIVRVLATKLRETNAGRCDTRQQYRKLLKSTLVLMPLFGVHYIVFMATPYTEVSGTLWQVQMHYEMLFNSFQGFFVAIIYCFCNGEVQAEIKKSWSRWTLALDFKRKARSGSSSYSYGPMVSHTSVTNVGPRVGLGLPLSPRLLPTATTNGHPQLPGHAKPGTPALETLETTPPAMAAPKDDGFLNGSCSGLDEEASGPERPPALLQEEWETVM
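HEK-293-derived GP2 cells expressing PTHR1 and a GloSensor cAMP reporter, 3,000/well, plated overnight, given luciferin plus IBMX (each 0.5 mM as added) for 1 h at 37 °C, then compound for 1 h at 37 °C. Luminescence was read after 15 min at room temperature.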
Resorufin autofl = counter-screen for mutant IDH1 inhibitors: fluorescence interference; shares compounds with mIDH1 inhibitor; Resorufin detection reagent fluorescence interference, cell-free; inhibition of signal, % at 51.2 µM; 750 tested, under 10 active; AID 623980;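 further: 0% = wells with normal resorufin and full inhibition = wells lacking resorufin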
IDH1 WT = wild-type IDH1 (human) inhibition counterscreen. shares compounds with mIDH1 inhibitor. WT IDH1 enzyme, NADPH diaphorase/resazurin fluorescence. Potency, µM (series often up to 115 µM), for inactives: at the top dose activity change, negative = inhibition, hits mostly inhibitors. 750 compounds, 9% hits. AID 623995;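 further: potency means the concentration at half of the fitted maximal effect; 0% = full WT IDH1 enzyme control and full inhibition = no enzyme wells; nearly all actives have a fitted effect of over 55% in size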
IDH1 R132H conf = confirmation of human mutant IDH1 inhibitors | shares compounds with mIDH1 inhibitor | IDH1 R132H enzyme, NADPH diaphorase/resazurin fluorescence | Potency, µM (doses to about 76.6 µM), for the others: at the highest dose activity change, negative = inhibition, usual class: inhibitors | 750 compounds, 83% hits; further: potency means the concentration at half of the fitted maximal effect; nearly all actives have a fitted effect of over 50% in size
* = called active by the depositor; i = inactive; ? = inconclusive; . = no result given; [ ] = another dose, or the depositor's remark. Shown are actives, neighbours in structure and some others; about 1.7% of the full set was active somewhere. Unless noted, the call rests on the fitted dose curve; in most records, active means well fitted curve in the direction sought with a large enough effect; inconclusive means small, poorly fitted or top-dose-only effect, or another doubt; inactive means no such curve, though single readings can be large; an effect the other way counts as inactive or inconclusive.

SMILES | GLP1R inv ag | LDHA inh | GLP1R cytotox | mIDH1 inhibitor | GLP1R ag | PTHR1 ag | Resorufin autofl | IDH1 WT | IDH1 R132H conf
CNC(=O)/C(C#N)=C/c1c(N(Cc2ccccc2)Cc2ccccc2)nc2ccccn2c1=O | -18% | 3 | 23% | 52µM* | 3% | -14% | -6 | -1% | 25µM*
Cc1nnsc1NC(=O)OCc1ccc(C(C)(C)C)cc1 | ? | -2 | -3% | ? | -19% | -27%[57.5 µM] | 3 | 2% | -3%
CC(C)CNC(=O)c1ccccc1NC(=O)C1CCN(S(=O)(=O)Cc2ccccc2)CC1 | . | 17 | . | . | . | . | . | . | .
COc1ccc(-c2n[nH]c3c2C(c2ccc(Cl)cc2Cl)NC3=O)cc1 (stereo unspecified) | 9% | -5 | -9% | ? | 6% | -47% | 1 | -9% | 40µM*
COc1cc(/C=C/[N+](=O)[O-])c2c(c1Br)CCCO2 | . | 0 | . | . | . | . | . | . | .
Cc1ccc2nc3c(nc2c1C)C(O)=C3O | 3% | 0 | -4% | ? | 1% | i | -6 | 63% | 45µM*
CCCNC(=O)c1ccc(CSC)o1 | . | 9 | . | . | . | . | . | . | .
COc1ccc(C(C(=O)NC2CCCC2)N(C(=O)c2snc(C(N)=O)c2N)c2cc(C)ccc2OC)cc1OC (stereo unspecified) | 29% | 5 | -2% | ? | 11% | i | 5 | 4% | 32µM*
O=C(NC1CCCCC1)C(c1cccs1)N(C(=O)C(F)(F)F)c1ccccc1 (stereo unspecified) | -13% | -2 | -26% | ? | 4% | -6%[57.5 µM] | -12 | 5% | 20µM*
CNC(=O)c1ccccc1NCC(=O)Nc1sc2c(c1C(=O)OC)CCCCC2 | . | -2 | . | . | . | . | . | . | .
O=C(NC1CCCCC1)C(c1ccco1)N(Cc1cccs1)C(=O)Cn1nnc2ccccc21 (stereo unspecified) | ? | 3 | -22% | ? | 1% | i | -3 | -2% | 11µM*
O=C1NC[C@H](Cc2ccccc2)N(C[C@@H]2CCCN2C[C@H](Cc2ccccc2)N2C[C@H](Cc3ccccc3)N(CC3CCCCC3)C(=O)C2=O)C1=O | ? | -1 | -19% | . | -3% | -79% | . | . | .
CC(=O)O[C@H](C)OC(=O)[C@@H](C)c1ccc(-c2ccccc2)c(F)c1 | . | . | . | . | -1% | . | . | . | .
CC(C)(CNC(=O)Nc1nccs1)N1CCc2ccccc2C1 | . | 3 | . | . | . | . | . | . | .
Cc1cccc(-c2c3c(=O)n(C)c(=O)n(C)c3cn2-c2cc(N)c(Cl)cc2Cl)c1 | ? | 20 | -7% | 35µM* | . | -37% | -2 | -21% | ?
Cc1ccc(-c2nc(N3CCOCC3)nc3ccccc23)cc1 | . | 4 | . | . | . | . | . | . | .
CC(=O)C1=C(c2ccc(Cl)c(Cl)c2)N(C(C)=O)n2cnnc2S1 | ? | -25 | ? | 45µM* | . | -2% | -9 | 432% | 20µM*
